Data published in PubChem BioAssay (EPA / NIEHS).
Values joined by “and” are separate entries in the source; they are usually repeats but may differ in a detail not shown here. Equal values may be shown once. Active and inactive are the calls of the source. How the source made its calls: active means hit-call score of the fitted dose curve at least 0.9, where 1 is the maximum; inactive means score below 0.9.

Experiment: CCTE_Shafer_MEA_acute_network_burst_percentage: CCTE's Neural Acute Assay for Percentage of Network Bursts, Shafer Lab (AID 2284022);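 further: curves fitted for loss so actives lower network burst percentage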
Method: CCTE_Shafer_MEA_acute assay is conducted using Axion Biosystems 48 well microelectrode array (MEA) plates and Maestro recording system. Each well of the MEA plate contains a grid of 16 microelectrodes embedded in the culture surface. Electrically active cells, such as neurons, can be cultured over the electrodes, and electrical activity in these cells can be recorded extracellularly. The spontaneous firing of neurons is captured from each electrode on a microsecond timescale providing both temporally and spatially precise data. […] The CCTE_Shafer_MEA_acute assay uses primary cultures of rat cortical neurons. As these cultures mature over time, neural networks develop functional activity and form cohesive networks in which electrical activity can be highly coordinated. Baseline 40-minute recordings are made on days post-plating 13 or 15, followed by a secondary 40-minute recording after chemical exposure.CCTE_Shafer_MEA_acute_network_burst_percentage is a component of the CCTE_Shafer_MEA_acute assay. It measures the percent of spikes (action potential firings) in network bursts (temporally-clustered groups of spikes across multiple electrodes) as the number of spikes occuring in network bursts divided by the total number of spikes during a recording in a microelectrode array (MEA) using Axion Biosystems Maestro 768 channel amplifier with the AxIS adaptive spike detector. The recordings before and after chemical treatment are used to calculate a percent change in the network burst percentage in each well.Data from the assay component CCTE_Shafer_MEA_acute_network_burst_percentage was analyzed into 1 assay endpoint. This assay endpoint, CCTE_Shafer_MEA_acute_network_burst_percentage, was analyzed in the negative analysis fitting direction relative to DMSO as the negative control and baseline of activity. Using a type of functional reporter, gain or loss-of-signal activity can be used to understand electrical activity.
Spontaneous activity in the cortical cultures was recorded using an Axion Biosystems Maestro 768 channel amplifier and Axion Integrated Studios (AxIS) v1.8 (or later) software. The amplifier recorded from all channels simultaneously (gain = 1200 x; sampling rate = 12.5 kHz/channel): raw signals were filtered with a Butterworth band-pass filter (300-5000 Hz), which filters out slower local field potentials leaving only fast potentials, i.e., "spikes", arising from extracellular currents associated with action potentials (Pine 2006; Wheeler and Nam 2011). On-line spike detection of filtered signals was conducted with the AxIS adaptive spike detector, using a threshold of 8x the root mean squared (rms) noise on each channel. Any electrodes with rms noise levels greater than 5 uV were grounded (e.g., no data were recorded). Once grounded, an electrode was grounded for the duration of the experiment. All recordings were conducted at 37 C. Wells were deemed usable if on the day of the exposure >/= 10 electrodes were active (defined as >/= 5 spikes/min). On DIV 13 or 15, a minimum of three wells from one cortical culture preparation were treated with each compound (0.03-40 uM). Prior to recording baseline activity, each mwMEA plate was placed in the Maestro at 37 C and allowed to sit for 20 min while firing rates stabilized. Baseline activity (40 min) was recorded before the addition of each compound. An additional 40 min of spontaneous activity was recorded in the presence of each compound. Changes in network parameters relative to baseline were assessed following compound treatment.

With `N#Cc1nn(-c2c(Cl)cc(C(F)(F)F)cc2Cl)c(N)c1S(=O)C(F)(F)F` (stereo not drawn) as the compound, how does the outcome read?
Its outcome is “inactive”.

For `CC1COC(Cn2cncn2)(c2ccc(Oc3ccc(Cl)cc3)cc2Cl)O1` (stereo not drawn), which outcome is on record?
Its outcome is “inactive”.

Which outcome does the source give for `COP(N)(=O)SC` (stereo not drawn) here?
The outcome was “inactive”.

Which AC50 does the source give for `OC(c1ccc(Cl)cc1)(c1cncnc1)c1ccccc1Cl` (stereo not drawn) here?
Its AC50 is 6.61 µM (active).

For `CC(C)(C)c1ccc(CSc2cnn(C(C)(C)C)c(=O)c2Cl)cc1`, which AC50 is on record?
The AC50 was 3.29 µM (active).

Which AC50 does the source give for `COc1ccc(C(c2ccc(OC)cc2)C(Cl)(Cl)Cl)cc1` here?
The AC50 was 19.9 µM (active).

For `CS/C(C)=N/OC(=O)N(C)SN(C)C(=O)O/N=C(\C)SC`, which outcome is on record?
Its outcome is “inactive”.

With `CCCCNC(=O)OCC#CI` as the compound, how does the AC50 read?
Its AC50 is 37.1 µM (active).

For `CC(Oc1ccc(Cl)cc1Cl)C(=O)O` (stereo not drawn), which outcome is on record?
The outcome was “inactive”.

Which AC50 does the source give for `CO/C=C(/C(=O)OC)c1ccccc1Oc1cc(Oc2ccccc2C#N)ncn1` here?
The AC50 was 11.1 µM (active).

With `C#CCOS(=O)OC1CCCCC1Oc1ccc(C(C)(C)C)cc1` (stereo not drawn) as the compound, how does the outcome read?
Its outcome is “inactive”.

Which outcome does the source give for `CON(C)C(=O)Nc1ccc(Cl)c(Cl)c1` here?
Its outcome is “inactive”.

Which outcome does the source give for `O=C(O)c1nc(Cl)ccc1Cl` here?
Its outcome is “inactive”.

Which outcome does the source give for `CC(C)Oc1cc(-n2nc(C(C)(C)C)oc2=O)c(Cl)cc1Cl` here?
Its outcome is “inactive”.

With `C=CCC1=C(C)C(OC(=O)C2C(C=C(C)C)C2(C)C)CC1=O` (stereo not drawn) as the compound, how does the AC50 read?
The AC50 was 7.43 µM (active) and 1.34 µM (active).

With `Cc1ccc(-c2c(Cl)nc(C#N)n2S(=O)(=O)N(C)C)cc1` as the compound, how does the outcome read?
The outcome was “inactive”.

Which AC50 does the source give for `COC(=O)C(C)Oc1ccc(Oc2ccc(Cl)cc2Cl)cc1` (stereo not drawn) here?
Its AC50 is 25.7 µM (active).

With `COP(=S)(OC)Oc1nc(Cl)c(Cl)cc1Cl` as the compound, how does the outcome read?
The outcome was “inactive”.

For `CCOP(=S)(OCC)SCn1c(=O)oc2cc(Cl)ccc21`, which AC50 is on record?
Its AC50 is 29 µM (active).

Which outcome does the source give for `N#CC(CCc1ccc(Cl)cc1)(Cn1cncn1)c1ccccc1` (stereo not drawn) here?
The outcome was “inactive”.

For `C=CCC1=C(C)[C@@H](OC(=O)[C@@H]2[C@@H](C=C(C)C)C2(C)C)CC1=O`, which AC50 is on record?
Its AC50 is 31 µM (active).

Which outcome does the source give for `CCCN(CCC)c1c([N+](=O)[O-])cc(S(N)(=O)=O)cc1[N+](=O)[O-]` here?
The outcome was “inactive”.

Which outcome does the source give for `CNC(=O)ON=CC(C)(C)SC` here?
Its outcome is “inactive”.

Which AC50 does the source give for `Cc1c(F)c(F)c(COC(=O)C2C(/C=C(\Cl)C(F)(F)F)C2(C)C)c(F)c1F` (stereo not drawn) here?
Its AC50 is 0.567 µM (active).

Which outcome does the source give for `Fc1ccc(Oc2ccnc3cc(Cl)cc(Cl)c23)cc1` here?
Its outcome is “inactive”.

Which AC50 does the source give for `COC(=O)N(OC)c1ccccc1COc1ccn(-c2ccc(Cl)cc2)n1` here?
Its AC50 is 0.113 µM (active).

Which AC50 does the source give for `CCCC1COC(Cn2cncn2)(c2ccc(Cl)cc2Cl)O1` (stereo not drawn) here?
Its AC50 is 20 µM (active).

Which outcome does the source give for `CCNc1nc(Cl)nc(NC(C)C)n1` here?
Its outcome is “inactive”.
